Source: PubChem BioAssay
This is a sample that favours compounds with a hit; in the whole collection about 4.6% have one here.
USP7 inh: human USP7 deubiquitinase inhibition; 0.3% of 47,000 active; inhibition, % at 20 µM; Q93009; AID 1645854; purified USP7, Ub-rhodamine cleavage fluorescence
UCHL1 inh: blocks human UCHL1 ubiquitin-rhodamine cleavage | P09936 | inhibition, % at 20 µM | 0.2% of 47,000 active | purified UCHL1, Ub-rhodamine cleavage fluorescence
USP10 inh: inhibitors of human USP10 deubiquitinase. Q14694. purified USP10, Ub-rhodamine fluorescence, 60 min. inhibition, % at 20 µM. 1.1% of 47,000 active. AID 1645856
USP8 inh: blocks human USP8 ubiquitin-rhodamine cleavage; P40818; purified USP8, Ub-rhodamine cleavage fluorescence, 30 min; inhibition, % at 20 µM; 4.2% of 47,000 active; AID 1645853
Active calls of the source: *; · = not tested or not shown. Cut-off read from the data, not from the text of the source: active = inhibition above about 30%; inactive = the rest.

SMILES	USP7 inh	UCHL1 inh	USP10 inh	USP8 inh
O=C(Nc1ccc2nc(CCc3ccccc3)[nH]c2c1)c1ccncc1	6	1	-3	0
C=C(C)C#CC1=C[C@H](O)[C@H]2O[C@H]2[C@@H]1O	11	1	3	2
Cc1cc2ncc(-c3ccsc3)c(N)n2n1	-30	-1	2	2
Clc1ccc2nc(COc3ccccc3Cc3ccccc3)[nH]c2c1	-8	4	9	63*
Cc1cccc(C)c1NC(=O)CN1C(=O)C2CCCC2=Nc2ccccc21 (stereo not given)	4	2	21	7
COc1ccc(CNC(=O)c2ccc3c(=O)nc4c(-c5cccc(C)c5)n[nH]n4c3c2)cc1	22	1	41*	61*
CC1=C(C)CC(C(=O)Nc2cn(C)nc2C(=O)NCc2ccco2)C(C(=O)O)C1 (stereo not given)	-23	0	-4	-176
O=C(CNC(=O)c1cc(F)cc(F)c1)Nc1nc2ccccc2[nH]1	7	3	11	36*
O=c1[nH]c(-c2ccncc2)nc2c1CCN(Cc1cccn1-c1cccnc1)C2	-47	-33	-3	58*
COc1ccc(OCC(=O)Nc2cc(F)c3nc(N4CCOCC4)ccc3c2)cc1	4	0	-7	6
COc1ccc2c(c1)CC(C(=O)NCc1ccc(OC)c(OC)c1)CO2 (stereo not given)	2	1	1	0
O=C(Cn1cncn1)N1C[C@H]2CC[C@@H](Oc3cccnc3)[C@H]2C1	0	-6	0	-5
O=C(CSc1n[nH]c2nc3ccccc3n12)Nc1ccc2c(c1)OCO2	4	3	10	30*
CC(C)(C)OC(=O)N1C[C@@H]2C[C@@]3(C)[C@H](CCC[C@@H]13)N2C(=O)c1ncccn1	4	0	0	14
CCc1ccc(CN(C)C(=O)c2ccc(NS(=O)(=O)c3ccc(F)c(F)c3)cc2)cc1	9	8	38*	19
CC(C)CN1C[C@H]2CCN(c3ncccn3)CC[C@H]2S1(=O)=O	1	0	2	-3
Cc1ccc(CSc2nc3ccccc3c(=O)[nH]2)cc1	4	0	6	6
COc1cc(NC(=O)Cc2ccccc2)ccc1NC(=O)c1cc2ccccc2o1	10	4	34*	8
Cc1ccccc1NC(=O)CSc1nccn(-c2ccc(F)c(F)c2)c1=O	0	-5	-7	-218
O=C(Nc1ccc(Cl)cc1)C(=O)c1cn(CC(=O)N2CCCCC2)c2ccccc12	2	-1	30	3
COc1cccc(C(=O)Nc2ccc(SC(C(=O)Nc3ccccc3)c3ccccc3)cc2)c1 (stereo not given)	-19	-30	-14	-9
Cn1c(COc2ccccc2)nnc1SCc1cc(=O)c2cc(Cl)ccc2[nH]1	-4	-2	10	33*
O=C1Cc2cc(S(=O)(=O)N3CCC([C@@H]4NC(=O)N[C@H]5OCCC[C@H]54)CC3)ccc2N1	-4	2	-4	43*
OCC1CCC2(CC1)CN(Cc1ccccc1F)Cc1ccccc1O2 (stereo not given)	0	4	4	-35
CN(C)S(=O)(=O)c1ccc(C(=O)OCc2cccc(Oc3ccccc3)c2)cc1	7	4	3	4
SMILES	USP7 inh	UCHL1 inh	USP10 inh	USP8 inh
COc1ccc(C2CC(=O)C3=C(C2)Nc2ccccc2N(C(=O)c2ccccc2)C3c2cccc(OC)c2)cc1 (stereo not given)	14	1	8	8
FC(F)(F)c1ccc(Nc2nnnc3ccccc23)cc1	60*	29	47*	64*
COc1cc(Cl)c(C)cc1-n1cc(C(=O)c2cc(Cl)ccc2O)cc(C#N)c1=O	-13	-26	-7	5
CC1Cc2ccccc2N1C(=O)Cc1csc(NC(=O)c2ccc(=O)[nH]c2)n1 (stereo not given)	-29	-25	-7	47*
O=c1[nH]cccc1NS(=O)(=O)c1ccc(F)cc1	-54	26	-1	93*
COC(=O)C(NC(=O)CCc1nnc2ccc(N3CCN(c4cccc(OC)c4)CC3)nn12)C(C)C (stereo not given)	1	0	-2	34*
O=C(c1cccnc1)N1CC[C@@H]2CN(CCc3ccccc3)S(=O)(=O)[C@@H]2CC1	0	-2	0	1
Cn1cc2nc(SCC(=O)Nc3ccc(Cl)cc3F)n(CC3CC3)c(=O)c2n1	-14	-1	1	32*
Cn1cc2nc(SCC(=O)NCc3ccccc3Cl)n(CC3CC3)c(=O)c2n1	-3	-1	3	42*
O=C(/C=C/c1ccc(Cl)cc1)Nc1cccc(-c2nc3ncccc3o2)c1	6	-1	-1	7
CC(C)NC(=O)COc1cc2c(c3oc(=O)c4c(c13)CCC4)CCC(C)(C)O2	-2	5	1	-1
COc1ccc(-c2nnc(NC(=O)CSc3ccc(C)cc3)o2)cc1	3	-2	-2	-315
CCN(CCCNC(=O)c1cc(Nc2ccc(OC)c(OC)c2)nc2ccccc12)c1cccc(C)c1	6	4	-1	11
CCN1C(=O)[C@H]2CN(C(=O)N(C)C)C[C@H]2C12CCN(C(=O)Cc1ccccc1)CC2	6	0	-6	-1
O=S(=O)(c1ccccc1)c1nnn2c1nc(NCc1ccc(Cl)cc1)c1ccccc12	7	0	8	2
COc1ccccc1CNC(=O)CCC1CCCC1	-27	1	4	3
O=C(Nc1ccc(F)cc1)c1ccc(-c2ccc(N3CCCC3)nn2)cc1	4	3	0	49*
CC(C)CC(NC(=O)c1ccc(Cl)cc1Cl)c1nc2ccccc2[nH]1 (stereo not given)	-1	14	13	89*
Fc1ccccc1CN1CC[C@H](c2nnc(-c3ccncc3)o2)C1	0	0	-1	-4
Cc1ccc(NC(=O)c2cnc(N3CCOCC3)nc2)cc1F	-43	0	1	13
O=C(c1ccccc1)c1c(-c2ccccc2)oc2ccc(NS(=O)(=O)c3ccc(Cl)cc3)cc12	16	10	33*	23
CCc1ccc(NC(=O)CCc2nc3cccnc3n2Cc2ccccc2)cc1	6	4	11	35*
COCCCN1CCS(=O)(=O)c2c(Cl)c(F)nc(Oc3ccccc3)c21	-142	1	0	35*
O=C(Cc1cccnc1)N[C@@H]1CC[C@@H](Oc2ccccc2)[C@@H](O)[C@@H]1O	6	5	3	73*
Cc1[nH]n2c(=O)cc(Cc3ccccc3)nc2c1-c1ccccc1	-5	-5	6	-109
O=C(Nc1cc(F)c2nc(N3CCOCC3)ccc2c1)C1CC1	-4	7	-8	59*
COc1cccc(N2CCN(c3ccc4nnc(CCC(=O)N5CCCC5)n4n3)CC2)c1	5	4	0	15
O=C(Oc1ccc(-n2cnnn2)cc1)c1ccccc1Br	-11	-1	6	45*
O=C(NC(Cc1ccccc1)c1nc2ccccc2[nH]1)C1CC1 (stereo not given)	0	12	3	48*
CCn1cnc2cc(NCc3cccc(OC)c3O)ccc21	-1	-1	0	40*
